Source: PubChem BioAssay (National Center for Advancing Translational Sciences (NCATS))
miR-21 reporter = qHTS Assay for Modulators of miRNAs and/orActivators of miR-21; HeLa miR-21 FLuc reporter, luciferase, 48 h; AID 2288, 2010; 340,000 tested, under 10 active; Potency, µM (doses to about 38.3 µM), for the others: at the highest dose activity change, positive = activation, actives largely listed as activators;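 further: % of control where 0% means no effect; miR-21 action dims this reporter so a rising signal means less miR-21 action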
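Using DMEM plus 10% FBS, HeLa miR-21-FLuc cells are incubated with test compounds (final up to about 40uM) for 48 hours; firefly luciferase signal is then imaged following reagent-mediated lysis.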
Nrf2 ARE act = qHTS of Nrf2 Activators; Potency, µM (top dose mostly 46.1 µM), inactives show at the top dose activation, actives largely listed as activators; AREc32 ARE-luciferase reporter (MCF7-derived line), luminescence, 24 h; hit rate 0.31% among 410,000; further: potency means the concentration at half of the fitted maximal effect; % of control where 0% means no effect; nearly all actives have a fitted effect of over 65% in size
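ARE activation measured as luciferase luminescence (Steady-Glo, 30 min RT) in AREc32_Fluc cells after 24 hr compound exposure at 37 deg C, 5% CO2; cells seeded overnight at 1000/well in OPTI-MEM, 5% FBS.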
ClpP mod = qHTS Assay for Activators of ClpP. hit rate 1.9% among 340,000. purified B. subtilis ClpP, FRET peptide cleavage, 20 min. ATP-dependent Clp protease proteolytic subunit (Bacillus subtilis (strain 168)), P80244. Potency, µM (series often up to 57.5 µM), without a hit: at the highest dose activity change, negative = active; active means well fitted falling curve with a large enough effect; inconclusive means small, poorly fitted or top-dose-only effect; inactive means no such curve, though single readings can be large or run the other way; further: potency means the concentration at half of the fitted maximal effect; the source files actives as falling curves though it sought activators and does not explain the sign; nearly all actives have a fitted effect of over 65% in size
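ClpP 10 microg/mL final, pH 8 Tris/KCl buffer with BSA, glycerol, Tween-20; compound pinned in; FRET-FV substrate; RT 20 min; Ex320/Em430; ΔFRET vs ADEP 5.8 microM, DMSO, no enzyme.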
A549 viability = Nrf2 qHTS screen for inhibitors: counterscreen for cytotoxicity; A549 ARE-Fluc cells, CellTiter-Fluor viability, 18-24 h; hit rate 0.16% among 390,000; Potency, µM (titrated, usually from 46 µM), for the others: at the highest dose activity change, negative = cytotoxicity, usual class: inhibitors; further: potency means the concentration at half of the fitted maximal effect; on the % scale 0 is the no-effect control and ±100 the full control effect
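A549 ARE-Fluc cells in 5% FBS OPTI-MEM, 5000 cells/well, rested 2 h then exposed to compounds in concentration-response for 18-24 h at 37 °C. Viability by CellTiter-Fluor fluorescence (Ex 405/Em 525) after 30 min; luciferase luminescence (BugLite, 15 min, RT) read afterwards.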
Nrf2 inh = Nrf2 qHTS screen for inhibitors | Potency, µM (doses to about 46 µM), inactives show at the top dose activity change, negative = inhibition, usual class: inhibitors | hit rate 2.1% among 360,000 | A549 ARE-Fluc reporter, luciferase luminescence, 18-24 h; further: potency means the concentration at half of the fitted maximal effect; on the % scale 0 is the no-effect control and ±100 the full control effect; nearly all actives have a fitted effect of over 60% in size
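Nrf2 function is reported as luminescence of an ARE-controlled luciferase in A549 cells. Compounds were tested at several concentrations, and a CellTiter-Fluor read on the same wells flagged cytotoxicity.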
TCR activator = Activators of T cell receptors: qHTS campaign; Potency, µM (doses to about 9.22 µM), for inactives: top-dose activation of IL-2 secretion, actives largely listed as activators; AID 504894, 2011; 330,000 tested, under 10 active; primary human leukocytes, anti-CD3, IL-2 HTRF, 48 h; further: % of control where 0% means no effect
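1) Mix primary human leukocytes, a-CD3 beads and compound. 2) Incubate 48 hr. 3) Add HTRF IL-2 reagents (a-IL-2-K, a-IL-2-d2).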
* marks the source's active call; other numbers are inactive results; ? = inconclusive; . = no result given; [ ] = another dose, or the depositor's remark. Compounds with a hit are over-represented: about 3.7% of the library has one in this group of screens. Unless noted, the call rests on the fitted dose curve; in most records, active means well fitted curve in the direction sought with a large enough effect; inconclusive means small, poorly fitted or top-dose-only effect, or another doubt; inactive means no such curve, though single readings can be large; an effect the other way counts as inactive or inconclusive.

SMILES	miR-21 reporter	Nrf2 ARE act	ClpP mod	A549 viability	Nrf2 inh	TCR activator
CCC(=O)c1cn(CC(=O)Nc2c(C)cccc2C)c2ccccc12	2%	0%	-3%	0%	5%	4%
Cc1ccc(NC(NC(=O)c2cccs2)C(Cl)(Cl)Cl)cc1 (configuration not stated)	5%	4%	-2%	-3%	?	3%
Cc1ccc(-c2nc3cc(NC(=O)C(C)C)ccc3o2)cc1C	-37%	0%	28µM*	-15%	?	-8%[46.1 µM]
COc1ccc(-c2cc3ccccc3n2CC(O)CN2CCCCC2)cc1 (configuration not stated)	-6%	4%	3%	4%	7%	1%
O=S(=O)(c1cc(C(F)(F)F)ccc1Cl)N1CCN(c2ncnc3ccccc23)CC1	.	0%	2%	-13%	18µM*	-1%
COc1ccc(NC(=O)c2ccc(CN3CCc4ccccc4C3)cc2)cc1OC	6%	2%	1%	0%	21µM*	-10%
N#Cc1c(N)oc(-c2ccccc2)c1-c1ccccc1	1%	-1%	-7%	-12%	-19%	-5%
O=c1c(Cl)c(N2CCCCC2)cnn1-c1nc2ccccc2[nH]1	19%	-2%	-2%	-1%	16µM*	6%
CC1=C(C(=O)Nc2ccccc2C)C(c2sccc2C)n2ncnc2N1 (configuration not stated)	3%	0%	-2%	14%	.	.
COc1ccc2nc3oc(C(=O)N4CCCCC4)cc3cc2c1	-66%	0%	28µM*	6%	?	4%[46.1 µM]
Cc1ccc(S(=O)(=O)c2cn(Cc3ccc(F)cc3)c3cc(N4CCCC4)c(F)cc3c2=O)cc1	-1%	-1%	-5%	-3%	?	.
CCOC(=O)N1CCN(Cc2nc3cc(NC(=O)c4ccccc4Cl)ccc3n2C(C)C)CC1	?	0%	-3%	-16%	24%	.
CC(C)CN1C(=O)c2ccc(NC(=O)c3cccs3)cc2C1=O	-12%	4%	28µM*	0%	?	.
O=C(O)c1cnnc2ccccc12	.	3%	.	1%	-2%	-8%
Cc1cc(NC(=O)c2sc(Nc3ccc(F)c(Cl)c3)nc2N)no1	-20%	3%	-1%	-11%	?	.
CCCNC(=S)Nc1ccc(F)cc1F	5%	0%	1%	1%	12µM*	5%
O=C(Cn1ncc2c(=O)oc3ccccc3c21)N1CCN(c2ccc(Cl)cc2)CC1	0%	0%	-2%	6%	9%	.
O=C1CCc2cc(S(=O)(=O)Nc3ccccn3)ccc2N1	.	.	.	12%	15%	.
COc1ccc(S(=O)(=O)N2CCOCC2)cc1NC(=O)COC(=O)C1CCC1	.	0%	35µM*	-2%	7%	0%
Cc1ccccc1CN1C(=O)CSCC1(C)C(=O)Nc1ccc2c(c1)OCCO2 (configuration not stated)	.	.	-1%	.	.	.
c1ccc(CSc2n[nH]c(-c3ccco3)n2)cc1	-43%	3%	-7%	-15%	2%	.
COc1ccc(Cn2c(=O)[nH]c3cc(C(=O)N4CCN(c5ccccc5OC)CC4)ccc3c2=O)cc1	12%	0%	95%	-26%	21µM*	-9%
COc1ccc(NC(=O)c2ccc(OC(F)F)cc2)cc1Cl	3%	4%	25µM*	1%	?	0%[46.1 µM]
